Reference: PubChem BioAssay AID1251 (SRMLSC, 2008)
The campaign covered roughly 200,000 compounds. About 720 (0.36%) were called active. Rule as the data show it: active = inhibition above about 30%; inactive = the rest, inconclusive results apart. Shown is part of a subset that was picked to be rich in actives.

experiment: inhibitors of arbovirus infection in cells – cell-based, full library, 10K replicate subset, primary screen (AID 1251); conditions: arbovirus infection cell-based antiviral screen, at 10 µM, hits give high values

Compound | inhibition
O=C(COC(=O)C12CC3CC(CC(O)(C3)C1)C2)NC12CC3CC(CC(C3)C1)C2 | 5.43% (inactive)
NC(=O)CC[C@@H]1NC(=O)[C@@H]2CCCN2C(=O)c2cc([N+](=O)[O-])cc(F)c2NCCC[C@@H](C(N)=O)NC1=O | 8.77% (inactive)
CCN(C(=O)COC(=O)c1cc(S(=O)(=O)N2CCc3ccccc32)ccc1OC)C1CCS(=O)(=O)C1 (stereo not given) | 7.54% (inactive)
O=C(Nc1ccn(Cc2ccccc2)n1)c1n[nH]c([N+](=O)[O-])c1Cl | 50.2% (active)
O=C(CNCc1ccc(F)cc1)Nc1ccccc1-c1ccccc1 | -16.4% (inactive)
CCCCCOc1ccc(CSC2=NCCN2)cc1[N+](=O)[O-] | -7.5% (inactive)
CCOC(=O)c1oc2ccccc2c1NC(=O)c1cccs1 | -1.76% (inactive)
Cc1ccc(N2C(=O)C(CC(=O)Nc3cccc(F)c3)N(CCc3ccncc3)C2=O)cc1 (stereo not given) | 7.79% (inactive)
O=C(Nc1ccn(Cc2ccc(F)cc2)n1)c1ccncc1 | 3.28% (inactive)
CC(=O)Nc1ccc(NC(=O)COc2ccccc2C(=O)Nc2cccc(Cl)c2Cl)cc1 | 33.1% (active)
Cc1cc2ccccc2n1CCC(=O)O | 4.57% (inactive)
O=C(c1ccncc1)N1CCN(c2ccc3ccccc3n2)CC1 | 5.37% (inactive)
COCCn1c(C)cc(C(=O)CSc2nc3ccccc3c(=O)n2C(C)COC)c1C (stereo not given) | 8.78% (inactive)
Cc1ccc2nsnc2c1S(=O)(=O)N1CCCC1C(=O)O (stereo not given) | 1.07% (inactive)
Cc1ccc(N2CCN(C3=NC(=O)/C(=C\c4cccs4)S3)CC2)cc1 | 6.43% (inactive)
CSc1ccccc1NC(=O)CN(C)CC(=O)Nc1ccc(Cl)cc1[N+](=O)[O-] | 9.71% (inactive)
N#Cc1ccc(C(=O)Nc2nc(-c3cccs3)c(C(=O)C(F)(F)F)s2)cc1 | 2.83% (inactive)
CCCCSc1[nH]c(=O)c(C(=O)OCC)cc1C#N | 39.8% (active)
COc1ccccc1N1CCN(CCCCOc2ccc(F)cc2)CC1 | 13.4% (inactive)
C/C(=N\N=C(N)N)c1ccc(Cl)cc1 | -24.2% (inactive)
COc1ccc(CCn2ccc(O)c(Cc3ccc(Cl)cc3Cl)c2=O)cc1OC | 5.76% (inactive)
O=c1c2c(ncn1Cc1ccccc1)nc1n2CCC1 | -1.22% (inactive)
COc1ccccc1N1CCN(Cc2ccc(OC)c3ccccc23)CC1 | 31.9% (active)
CCOc1cc(NC(=S)NCCCN(C)C)c(OCC)cc1NC(=O)C1CC1 | 5.58% (inactive)

Compound | inhibition
O=C(COc1ccccc1Cl)Nc1ccc(C(=O)c2ccc(C(=O)O)cc2)cc1 | 1.44% (inactive)
O=C(c1ccc2ccccc2n1)N1CCN(c2ccccc2Cl)CC1 | 36% (active)
CC(C)(C)C(=O)NCCCNc1ccc([N+](=O)[O-])cc1 | 1.95% (inactive)
CCOC(=O)c1sc(=S)n2c1[nH]c(=O)c1ccc(C(=O)OC)cc12 | 32.4% (active)
Cc1ccc(C(=O)N/C(=C\c2ccco2)C(=O)N2CCSCC2)cc1C | 4.17% (inactive)
CCn1c(Cc2ccccc2)nnc1SCc1nc2ccccc2c(=O)[nH]1 | 5.28% (inactive)
CCC(C)NCCOCCOc1ccc(Br)cc1C (stereo not given) | -28.9% (inactive)
COc1ccccc1N1CCN(C(=O)c2ccc(Cl)c(S(=O)(=O)N3CCCC3)c2)CC1 | 4.9% (inactive)
Cc1nc(Nc2ccc3c(c2)OCCO3)c2nnn(Cc3ccccc3Cl)c2n1 | 51.5% (active)
C=CCn1nc(-c2ccccc2)c2c(C)onc2c1=O | 4.65% (inactive)
CCOc1cc(CNCc2ccccn2)ccc1OCC(=O)NC(C)(C)C | -2.89% (inactive)
Cc1cc(C(=O)NNC(=O)CCC2CCCCC2)c(C)o1 | -2.2% (inactive)
CCOC(=O)Cn1c(N)c(C(=O)OC)sc1=S | 0.02% (inactive)
COc1cccc(-n2c(SCC(=O)c3c[nH]c4ccccc34)nc3ccccc3c2=O)c1 | 5.13% (inactive)
CN(C)c1ccc(C(CC(=O)O)C(=O)O)cc1 (stereo not given) | 2.46% (inactive)
CCOc1ncccc1C(=O)N(C)CC(=O)Nc1ccc(F)cc1 | -2.52% (inactive)
Cc1c(Cl)cccc1NC(=S)NCc1ccc2c(c1)OCO2 | -9.04% (inactive)
CCCn1c(N)c(C(=O)CSc2nnc(-c3cccnc3)n2-c2ccc(C)cc2C)c(=O)[nH]c1=O | 6.05% (inactive)
CCc1ccc(/C=C2\SC(N3CCOCC3)=NC2=O)cc1 | -6.68% (inactive)
COc1cc(OC)cc(C(=O)OCC(=O)Nc2sccc2C(N)=O)c1 | 4.53% (inactive)
CNCC(O)CN1CCN(c2ccccc2OC)CC1 (stereo not given) | 3.01% (inactive)
COc1ccc(N2C(=O)C(CC(=O)Nc3ccccc3)N(Cc3ccc(OC)c(OC)c3)C2=O)cc1 (stereo not given) | 0.98% (inactive)
CCOC(=O)c1ccccc1N1C(=O)C2Sc3[nH]c(=O)sc3C(/C=C/c3ccccc3)C2C1=O (stereo not given) | -0.3% (inactive)
CCCn1c(N)c(C(=O)CSc2nc3ccccc3c(=O)n2-c2ccc(OC)cc2)c(=O)[nH]c1=O | 30.7% (active)

Compound | inhibition
Cc1cc(C)c2nc(SCC(=O)N(C)C3CCS(=O)(=O)C3)cc(C)c2c1 (stereo not given) | -6.1% (inactive)
O=C(CSc1ncn[nH]1)NCc1ccc2c(c1)OCO2 | 2.87% (inactive)
O=C(Nc1ccn(Cc2ccccc2)n1)c1cccc(F)c1 | -18.6% (inactive)
CC(=O)c1sc(NC(=O)c2ccc(C)cc2)nc1C | -4.42% (inactive)
CC(=O)N1CCN(S(=O)(=O)c2c(F)cc(F)c(Cl)c2F)CC1 | 6.03% (inactive)
CCCCCC(=O)NC(=S)NNC(=O)c1ccc([N+](=O)[O-])cc1 | -18% (inactive)
CN(CC(=O)Nc1ccc(S(=O)(=O)N2CCCC2)cc1)Cc1ccc(Cl)c(Cl)c1 | -4.82% (inactive)
Cc1nc(Nc2ccc(S(=O)(=O)N3CCCC3)cc2)c2nnn(Cc3ccccc3)c2n1 | -12.5% (inactive)
CCNC(=S)N1CCN(c2ncccn2)CC1 | -0.7% (inactive)
CCN(CC)CCNC(=O)c1ccc(NC(=O)c2c(F)cccc2Cl)cc1 | -4.69% (inactive)
CCCc1nc(NCc2ccc3c(c2)OCO3)c2nnn(Cc3ccccc3Cl)c2n1 | -16.2% (inactive)
CCn1c(COc2c(C)cccc2C)nnc1SCc1nc2ccccc2c(=O)[nH]1 | 0.34% (inactive)
CC(=O)c1cc(C#N)c(SCC(=O)C(C)(C)C)nc1C | -12.4% (inactive)
COc1ccccc1C(=O)Nn1c(-c2cccs2)nc2ccccc2c1=O | -3.21% (inactive)
COc1ccccc1N1CCN(C(=O)c2cc(-c3ccc(Cl)c(Cl)c3)on2)CC1 | 2.74% (inactive)
O=c1[nH]c(CN2CCOCC2)nc2scc(-c3ccccc3)c12 | 5.07% (inactive)
COCc1c(C(=O)OCc2c(C)noc2C)oc2ccccc12 | 3.37% (inactive)
Cc1ccc(N(CCC(=O)O)S(=O)(=O)c2cccc(C(F)(F)F)c2)cc1 | 5.45% (inactive)
CCOC(=O)c1sc(=S)n(-c2cccc(OC)c2)c1N | 0.93% (inactive)
COc1ccc2cc(CCl)c(Cl)nc2c1 | -7.11% (inactive)
Cc1cc(=O)[nH]c(SCC(N)=O)c1C#N | 4.32% (inactive)
COc1cc(NS(=O)(=O)c2ccc(NC(=O)c3ccc(S(=O)(=O)N4CCCCC4)cc3)cc2)ncn1 | -0.14% (inactive)
COc1ccc(CCCc2nnc(SCc3nc4ccccc4c(=O)[nH]3)n2C)cc1 | 31.9% (active)
Cc1ccc(-c2cc(C(F)(F)F)n3ncc(C(=O)N4CCCCC4c4cccnc4)c3n2)cc1 (stereo not given) | -9.25% (inactive)

Compound | inhibition
COc1ccc(/C=N/NC(=O)C(C)N(c2ccc(OC)cc2)S(C)(=O)=O)cc1 (stereo not given) | -1.77% (inactive)
CN(C)NC(=O)C(NC(=O)c1ccc(N)cc1)C12CC3CC(CC(C3)C1)C2 (stereo not given) | 5.7% (inactive)
COc1cc(NC(=O)COc2ccccc2Cl)ccc1NC(=O)C(C)C | -3.4% (inactive)
O=C(C1=C[C@H](C2CC2)C[C@H](OCc2ccc(CO)cc2)O1)N1CCN(Cc2ccccc2)CC1 | 4.26% (inactive)
CCSc1nnc(NC(=O)c2ccc(C)cc2)s1 | 33.2% (active)
CCOC(=O)N1CCN(C(=O)Cn2cnc3ccccc3c2=O)CC1 | 4.88% (inactive)
O=C(CN(CC1CCCO1)C(=O)CNS(=O)(=O)c1ccc(F)cc1)NCc1ccco1 (stereo not given) | 2.42% (inactive)
O=C(O)/C=C/c1cn(Cc2ccccc2)nc1-c1cccs1 | 9.79% (inactive)
COc1cccc(CNn2cn[nH]c2=S)c1OCc1ccccc1 | -1.17% (inactive)
CCSc1nnc(NC(=O)Cc2ccccc2OC)s1 | 3.03% (inactive)
COc1ccc(CCNC(=O)/C(C#N)=C2\N=C(NC(=O)c3cccs3)c3ccccc32)cc1 | 1.79% (inactive)
Cc1cc(C)c(NC(=O)c2oc3ccccc3c2COc2ccccc2)c(C)c1 | 32.5% (active)
C/C(CCc1ccccc1)=N\NC(=O)c1ccc(CN2CCOCC2)cc1 | -3.19% (inactive)
Cc1ccc(Cl)c(NC(=O)CN2CCN(C=O)CC2)c1 | 5.23% (inactive)
CC(=O)NC(NC(=S)Nc1c(C)n(C)n(-c2ccccc2)c1=O)C(Cl)(Cl)Cl (stereo not given) | 7.15% (inactive)
CCn1c(CSCc2c(Cl)cccc2Cl)n[nH]c1=S | 10.9% (inactive)
COc1ccc2c(c1)CCC/C2=N\OC(=O)c1ccccc1F | -1.6% (inactive)
CCOC(=O)C(=Cc1ccccc1OC)C(=O)OCC | 1.92% (inactive)
COC(=O)c1ccc(NC(=O)c2cc(Cl)ccc2OC)cc1 | -17.6% (inactive)
CCOc1ccc(Br)cc1S(=O)(=O)Nc1cccc(S(=O)(=O)N(CC)CC)c1 | 2.51% (inactive)
COCC(C)NCc1cc(Br)ccc1OC (stereo not given) | 5.99% (inactive)
O=c1nc(N/N=C/c2ccco2)cn[nH]1 | -4.7% (inactive)
CCOC(=O)C1=C(C)NC(=S)NC1c1cccs1 (stereo not given) | -5% (inactive)
